Bioassay records as filed in PubChem BioAssay.
An excerpt weighted towards active compounds, which were near 3.8% of everything screened.
TIM10 inh = TIM10 yeast growth inhibition. S. cerevisiae TIM10 strain growth, BacTiter-Glo luminescence, 24 h. inhibition, % at 10 µM. 330,000 tested, 1.4% active. AID 463195;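 active = inhibition of 40% or more at the single tested concentration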;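 note: wild-type TIM10 isogenic control strain grown at permissive 25 °C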
tim23-1 inh = tim23-1 yeast growth inhibition; AID 463212; inhibition, % at 20 µM; S. cerevisiae tim23-1 growth, BacTiter-Glo luminescence, 24 h; 330,000 tested, 1.3% active;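 active = growth inhibition of the mutant yeast at or above 50%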;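 note: temperature-sensitive mutant grown at 25 °C; plate controls were DMSO-treated mutant yeast for no effect and medium wells lacking yeast for full effect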
tim10-1 inh = tim10-1 yeast growth inhibition. S. cerevisiae tim10-1 ts strain growth, BacTiter-Glo, 24 h. inhibition, % at 20 µM. 330,000 tested, 2.2% active. AID 463190;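 active = inhibition of at least 40%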;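 note: mutant grown at 25 °C; 0% = DMSO wells with yeast and 100% = wells holding no yeast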
NALP3 yeast inh = NALP3 inhibition in yeast | Yeast reconstituted NLRP3/ASC/caspase-1, beta-gal luminescence, 24 h | inhibition, % at 10 µM | 330,000 tested, 0.39% active | AID 2825;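 active = inhibition of 50% or more; inactive = inhibition below 50%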;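 note: plate controls were induced DMSO wells for no effect and uninduced yeast grown without galactose for full effect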
CR mimetic SO = caloric restriction mimetics inhibiting age-related superoxide in yeast; superoxide response (% of plate mean), % at 10 µM; AID 2690; 330,000 tested, 0.18% active; S. cerevisiae aged cells, superoxide DHE fluorescence; hits give low values;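 active = superoxide response under a set limit, about three screen SD below normal, cut at about 65% in these data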;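 note: yeast aged for seven days with compound at 30 °C before DHE staining; 100% = average MFI of all compound-treated wells on the plate with controls excluded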
tim10-1 conf = tim10-1 yeast growth inhibition, confirmed | shares compounds with tim10-1 inh | S. cerevisiae tim10-1 ts strain growth, BacTiter-Glo, 24 h | inhibition, % at 20 µM | 7,400 tested, 56% active | AID 463213;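 active = inhibition of yeast growth at or above a set limit in either of two repeat tests at 20 µM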;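 note: tim10-1 mutant grown at permissive 25 °C to find synthetic lethal compounds; 0% = DMSO yeast wells and 100% = medium wells without yeast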
Starred values were filed as active, the others as inactive.

How did Cc1cc(C)n(-c2nnc(NC(C)(C)C)nn2)n1 do in these assays?
TIM10 inh: 9; tim23-1 inh: 7; tim10-1 inh: 6; NALP3 yeast inh: 24; CR mimetic SO: 91

Results for CC(C)(C)C(=O)Nc1cc(C(F)(F)F)ccc1N1CCOCC1 ?
TIM10 inh: 4; tim23-1 inh: 3; tim10-1 inh: 10; NALP3 yeast inh: 0; CR mimetic SO: 101

How did CN1CCN(c2cc(N3CCc4ccccc4C3)c(F)cc2[N+](=O)[O-])CC1 do in these assays?
TIM10 inh: 30; tim23-1 inh: 34; tim10-1 inh: 48*; NALP3 yeast inh: 15; CR mimetic SO: 110; tim10-1 conf: 39*

How did Cc1ccc(C(=O)N2CCCC(N3CCN(c4cccc(C(F)(F)F)c4)CC3)C2)s1 (stereo unspecified) do in these assays?
TIM10 inh: 18; tim23-1 inh: 35; tim10-1 inh: 42*; NALP3 yeast inh: 10; CR mimetic SO: 83; tim10-1 conf: 21

What do the screens show for `CN(CC(=O)Nc1ccc(Cl)c(C(F)(F)F)c1)C(=O)c1cc(=O)c2ccccc2o1`?
TIM10 inh: -2; tim23-1 inh: 4; tim10-1 inh: 8; NALP3 yeast inh: 7; CR mimetic SO: 103

What do the screens show for `Clc1ccc(-c2nc3cnccn3c2Nc2ccc3c(c2)OCO3)cc1`?
TIM10 inh: 26; tim23-1 inh: 49; tim10-1 inh: 45*; NALP3 yeast inh: 2; CR mimetic SO: 111; tim10-1 conf: 35*

Results for CCCNC(=O)NCCc1c(C)[nH]c2ccccc12 ?
TIM10 inh: -4; tim23-1 inh: 4; tim10-1 inh: 7; NALP3 yeast inh: -3; CR mimetic SO: 106

Results for N#CC1=C(N)Oc2cc3c(cc2C1c1ccc(Cl)cc1)OCO3 (stereo unspecified) ?
TIM10 inh: -11; tim23-1 inh: 29; tim10-1 inh: 43*; NALP3 yeast inh: 12; CR mimetic SO: 110; tim10-1 conf: -11

Results for CCc1ccc(/C(C)=N/NS(=O)(=O)c2ccc(OC)cc2)s1 ?
TIM10 inh: 27; tim23-1 inh: 38; tim10-1 inh: 10; NALP3 yeast inh: 24

How did Cc1nc2ccc(NS(=O)(=O)c3ccc(C)c(C)c3)cc2s1 do in these assays?
TIM10 inh: 28; tim23-1 inh: 33; tim10-1 inh: 42*; NALP3 yeast inh: 30; CR mimetic SO: 108; tim10-1 conf: 12

What do the screens show for `Cc1ccc(-c2[nH]ncc2C(=O)c2ccc(Br)cc2)c(O)c1`?
TIM10 inh: 7; tim23-1 inh: 43; tim10-1 inh: 42*; NALP3 yeast inh: 14; CR mimetic SO: 109; tim10-1 conf: 23

How did CCCn1nc(NC(=O)c2cccs2)c2cc3cc(C)ccc3nc21 do in these assays?
TIM10 inh: 15; tim23-1 inh: 43; tim10-1 inh: 41*; NALP3 yeast inh: 25; CR mimetic SO: 108; tim10-1 conf: 31*

Results for Cc1ccc(N=Nc2cc(C)ccc2O)c(C)c1 ?
TIM10 inh: -3; tim23-1 inh: 10; tim10-1 inh: 22; NALP3 yeast inh: 14; CR mimetic SO: 93

How did O=C(COc1ccc(Cl)cc1Cl)Nc1ccc(S(=O)(=O)NC2=NCCCCC2)cc1 do in these assays?
TIM10 inh: 39; tim23-1 inh: 13; tim10-1 inh: 44*; NALP3 yeast inh: 4; CR mimetic SO: 87; tim10-1 conf: 39*

Results for COC(=O)c1ccc(COc2ccccc2/C=C(\C#N)C(=O)Nc2c(C)cc(C)cc2C)cc1 ?
TIM10 inh: 2; tim23-1 inh: 30; tim10-1 inh: 47*; NALP3 yeast inh: 9; CR mimetic SO: 93; tim10-1 conf: 13

Results for C=C(C)[C@@H]1CCC2(C(=O)O)CC[C@]3(C)[C@H](CC[C@@H]4[C@@]5(C)CCC(=O)C(C)(C)[C@@H]5CC[C@]43C)[C@@H]12 (stereo partly specified) ?
TIM10 inh: -9; tim23-1 inh: -13; tim10-1 inh: 1; NALP3 yeast inh: 23; CR mimetic SO: 99

What do the screens show for `CC(C)N(Cc1nc(-c2ccccc2)no1)C(=O)c1ccc2c(c1)OCO2`?
TIM10 inh: 20; tim23-1 inh: 34; tim10-1 inh: 81*; NALP3 yeast inh: 14; CR mimetic SO: 80; tim10-1 conf: 24

Results for OCCCNC(=S)Nc1ccc(Oc2ccccc2)cc1 ?
TIM10 inh: 4; tim23-1 inh: 13; tim10-1 inh: 33; NALP3 yeast inh: 15; CR mimetic SO: 94
